Consider five compounds from PubChem BioAssay (EPA / NIEHS).

The structures appear in SMILES notation. Results filed as inconclusive are left out. Active and inactive are the calls of the source. Rule for the calls, unless noted: active = hit-call score of the fitted dose curve at least 0.9, where 1 is the maximum; inactive = score below 0.9.

Test [1] can be described thus: ATG_Hpa5_TRANS: Attagene TRANS-FACTORIAL HepG2 Assay for human GAL4-Hpa5 Hepatocyte Transcription Factor Basal Promoter (AID 2282975; active = hit-call score of the fitted dose curve at least 0.9, where 1 is the maximum;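 note: hits are increases in reporter mRNA over DMSO baseline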). Particulars: HepG2 Attagene GAL4-Hpa5 transcription reporter. In short, it runs like this:
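Basal-promoter GAL4 background control within the HepG2 trans-factorial panel of transiently transfected reporter units. Reporter mRNA is measured 24 h after dosing by RT-PCR and capillary electrophoresis, fitted for gain of signal versus DMSO.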

The target in test [2] is Bile acid receptor (Homo sapiens) (UniProt Q96RI1). In words: ATG_FXR_TRANS: Attagene TRANS-FACTORIAL HepG2 Assay for Farnesoid X Receptor (FXR) (AID 2282979; active = hit-call score of the fitted dose curve at least 0.9, where 1 is the maximum;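 note: hits raise reporter mRNA above DMSO so AC50 marks FXR activation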). Particulars: HepG2 Attagene TRANS FXR-GAL4 reporter transcription. An outline of the steps:
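HepG2 cells transiently transfected with reporter constructs in which a chimeric FXR-GAL4 protein drives a GAL4-UAS reporter; 24 h compound exposure. Reporter mRNA measured by RT-PCR, FAM labelling, HpaI digestion and capillary electrophoresis; gain-of-signal versus DMSO.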

For test [3], the target named is Oxysterols receptor LXR-beta (Homo sapiens) (UniProt P55055). Kind of test: ATG_LXRb_TRANS: Attagene TRANS-FACTORIAL HepG2 Assay for human Liver X Receptor beta (LXRb) (AID 2282981; active = hit-call score of the fitted dose curve at least 0.9, where 1 is the maximum). The settings on record: HepG2 Attagene TRANS GAL4-LXRb reporter, mRNA. An outline of the steps:
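Cells: HepG2, transiently transfected with GAL4-UAS reporter units plus LXRb-Gal4 fusion. Treatment: 24 h. Detection: reporter mRNA by RT-PCR, 6-FAM labelling, HpaI digestion, capillary electrophoresis.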

Test [4] in a line: ATG_M_32_TRANS: Attagene TRANS-FACTORIAL HepG2 Assay for M32 Transcription Factor (Internal Marker) (AID 2282984; active = hit-call score of the fitted dose curve at least 0.9, where 1 is the maximum). Particulars: HepG2 Attagene TRANS M32 internal marker reporter. An outline of the steps:
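Using transiently transfected HepG2 cells exposed to test chemicals for 24 h, reporter transcripts are converted to labelled cDNA fragments and quantified by capillary electrophoresis. DMSO defines the activity baseline.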

The target in test [5] is Nuclear respiratory factor 1 (Homo sapiens) (UniProt Q16656). Kind of test: ATG_NRF1_CIS: Attagene CIS-FACTORIAL HepG2 Assay for human Nuclear Respiratory Factor 1 (NRF1) Orphan Gene (AID 2282987). The settings on record: HepG2 NRF1 cis-element reporter, Attagene multiplex; actives raise or lower the signal. In short, it runs like this: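 Reporter mRNA induction or loss in HepG2 cells after 24 h dosing; cis-regulated reporter constructs report endogenous transcription-factor activity. Quantified by RT-PCR/capillary electrophoresis fluorescence, DMSO-referenced.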
Sequence of Nuclear respiratory factor 1 (Homo sapiens) (Q16656 whole entry, looked up): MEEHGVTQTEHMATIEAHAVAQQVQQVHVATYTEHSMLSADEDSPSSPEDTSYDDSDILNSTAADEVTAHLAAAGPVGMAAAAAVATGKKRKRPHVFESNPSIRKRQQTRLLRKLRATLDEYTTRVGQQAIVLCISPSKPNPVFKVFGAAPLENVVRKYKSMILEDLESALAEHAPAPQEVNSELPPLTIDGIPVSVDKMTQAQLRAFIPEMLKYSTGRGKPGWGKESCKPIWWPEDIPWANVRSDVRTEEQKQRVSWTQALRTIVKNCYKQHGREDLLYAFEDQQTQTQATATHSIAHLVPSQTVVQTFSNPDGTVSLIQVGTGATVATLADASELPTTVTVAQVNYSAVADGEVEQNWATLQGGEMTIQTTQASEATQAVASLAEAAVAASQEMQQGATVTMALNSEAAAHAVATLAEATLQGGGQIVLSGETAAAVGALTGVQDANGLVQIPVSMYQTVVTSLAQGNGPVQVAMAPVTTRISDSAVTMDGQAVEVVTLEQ

For test [6], the target named is Myc proto-oncogene protein (Homo sapiens) (UniProt P01106). In words: ATG_Myc_CIS: Attagene CIS-FACTORIAL HepG2 Assay for human Myelocytomatosis (Myc) Proto-Oncogene Transcription Factor (AID 2282990). Particulars: HepG2, Attagene cis-reporter transcription factor activity; actives raise or lower the signal. An outline of the steps:
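HepG2, transient MRTU transfection (cis promoters, endogenous TFs); 24 h dosing; TriZol RNA → oligo(dT) RT → PCR → 6-FAM primer extension → HpaI cut → CE. Bidirectional fit vs DMSO.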

Test [7] can be described thus: ATG_NRF2_ARE_CIS: Attagene CIS-FACTORIAL HepG2 Assay for human Nuclear Factor Erythroid 2 Related Factor 2 (NFR2) response to Antioxidant Response Elements (ARE) (AID 2282992).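 For AC50: reporter mRNA level measured by RT-PCR and capillary electrophoresis fluorescence.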 Particulars: HepG2 Attagene ARE/NRF2 reporter, transcription factor activity; actives raise or lower the signal. An outline of the steps: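 Multiplexed reporter mRNA profiling in HepG2 after a 24 h chemical exposure. Curves fitted in both directions relative to DMSO negative control.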

A short description of test [8]: ATG_Oct_MLP_CIS: Attagene CIS-FACTORIAL HepG2 Assay for human Octamer-Binding Transcription Factor (Oct) (AID 2282993). Particulars: HepG2 Attagene cis-factorial Oct reporter, mRNA; actives raise or lower the signal. An outline of the steps:
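Using HepG2 cells bearing transfected cis-reporter constructs, mRNA induction was read after 24 h by fluorescent RT-PCR and capillary electrophoresis, with DMSO defining baseline for gain- or loss-of-signal fits.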

For test [9], the target named is Cellular tumor antigen p53 (Homo sapiens) (UniProt P04637). In words: ATG_p53_CIS: Attagene CIS-FACTORIAL HepG2 Assay for human p53 Transcription Factor (AID 2282994). Particulars: HepG2 p53 cis-element reporter, Attagene mRNA; actives raise or lower the signal. An outline of the steps:
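Multiplexed reporter mRNA assay in human HepG2 liver cells; cis-regulated units report endogenous factor activity. Values come from bidirectional curve fitting against DMSO negative control after 24 h treatment.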

Test [10] can be described thus: BSK_3C_TissueFactor: BioMAP Diversity Plus: 3C Assay for Tissue Factor Biomarker Activity (AID 2282997). The settings on record: BioMAP 3C HUVEC, tissue factor biomarker readout; actives raise or lower the signal. In short, it runs like this: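 Primary human umbilical vein endothelial cells in the 3C system were exposed to test chemical for 24 h, then Tissue Factor measured by ELISA. Activity was fitted bidirectionally against DMSO as negative control and baseline.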

Test [11] in a line: BSK_3C_uPAR: BioMAP Diversity Plus: 3C Assay for Urokinase-type plasminogen activator receptor (uPAR) Biomarker Activity (AID 2282998). The settings on record: BioMAP 3C HUVEC, uPAR biomarker ELISA; actives raise or lower the signal. An outline of the steps: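 In this endothelial cell-based assay, human umbilical vein primary cells were treated with chemicals and harvested at 24 h. uPAR was quantified using ELISA, with gains or losses fitted relative to DMSO controls.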

Test [12] in a line: ATG_GAL4_TRANS: Attagene TRANS-FACTORIAL HepG2 Assay for GAL4 (Internal Marker) (AID 2282976; active = hit-call score of the fitted dose curve at least 0.9, where 1 is the maximum). The settings on record: HepG2 Attagene TRANS GAL4 internal marker reporter. An outline of the steps: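 HepG2 cells transiently transfected with multiplexed GAL4-UAS reporter constructs were dosed for 24 h. Reporter mRNA was measured by RT-PCR, 6-FAM primer extension, HpaI digestion and capillary electrophoresis, and gain of signal was fitted relative to DMSO.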

Test [13] deals with Glucocorticoid receptor (Homo sapiens) (UniProt P04150). In words: ATG_GR_TRANS: Attagene TRANS-FACTORIAL HepG2 Assay for human Glucocorticoid Receptor (GR) (AID 2282978; active = hit-call score of the fitted dose curve at least 0.9, where 1 is the maximum;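 note: activators score as hits since higher reporter transcript over DMSO is fitted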). The settings on record: HepG2 Attagene TRANS GR reporter, mRNA transcription. In short, it runs like this:
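Transiently transfected HepG2 cells express chimeric NR-GAL4 proteins acting on GAL4-UAS reporter units. Compounds are applied for 24 h. mRNA induction over DMSO is measured by capillary electrophoresis.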

Test [14] deals with Hepatocyte nuclear factor 4-alpha (Homo sapiens) (UniProt P41235). In words: ATG_HNF4a_TRANS: Attagene TRANS-FACTORIAL HepG2 Assay for human Hepatocyte Nuclear Factor 4 alpha (HNF4a) (AID 2282982; active = hit-call score of the fitted dose curve at least 0.9, where 1 is the maximum). The settings on record: HepG2 HNF4a transactivation reporter, mRNA readout. In short, it runs like this:
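Transfected HepG2 reporter cells are dosed for 24 h; reporter RNA is reverse-transcribed, amplified, fluorescently labelled and HpaI-digested before CE sizing. Positive-direction fit against DMSO.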

Test [15] in a line: ATG_M_06_TRANS: Attagene TRANS-FACTORIAL HepG2 Assay for M06 Transcription Factor (Internal Marker) (AID 2282983; active = hit-call score of the fitted dose curve at least 0.9, where 1 is the maximum;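 note: reporter transcript level by RT-PCR then capillary electrophoresis fluorescence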). The settings on record: HepG2 Attagene TRANS M06 internal marker reporter. An outline of the steps:
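HepG2 cells transiently transfected with multiplexed GAL4-UAS reporter transcription units; after 24 h compound exposure, reporter mRNA measured by RT-PCR, FAM-labelled primer extension, HpaI digestion and capillary electrophoresis. Gain-of-signal fitted versus DMSO baseline; background control readout.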

Test [16] has as its target Nuclear receptor subfamily 4 group A member 2 (Homo sapiens) (UniProt P43354). Kind of test: ATG_NURR1_TRANS: Attagene TRANS-FACTORIAL HepG2 Assay for human Nuclear Receptor Related Protein 1 (NURR1) (AID 2282985; active = hit-call score of the fitted dose curve at least 0.9, where 1 is the maximum). Particulars: HepG2 Attagene TRANS reporter, mRNA readout. An outline of the steps: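 Cells: HepG2, transiently transfected. Exposure: 24 h. Detection: fluorescence of labelled RT-PCR products separated by capillary electrophoresis; upward fit versus DMSO.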

The target of test [17] is Transcriptional activator Myb (Homo sapiens) (UniProt P10242). Kind of test: ATG_Myb_CIS: Attagene CIS-FACTORIAL HepG2 Assay for human Myeloblastosis (Myb) Proto-Oncogene Transcription Factor (AID 2282986). Particulars: HepG2 Attagene CIS-FACTORIAL Myb reporter transcription; actives raise or lower the signal. In short, it runs like this: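 Using HepG2 liver cells bearing transiently transfected cis-promoter reporter constructs, the assay measures induction or loss of reporter mRNA after 24 hours of dosing. Detection used fluorescently labeled RT-PCR products separated by capillary electrophoresis.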

The target of test [18] is Oxysterols receptor LXR-alpha (Homo sapiens) (UniProt Q13133). Kind of test: ATG_LXRa_TRANS: Attagene TRANS-FACTORIAL HepG2 Assay for human Liver X Receptor alpha (LXRa) (AID 2282980; active = hit-call score of the fitted dose curve at least 0.9, where 1 is the maximum). Particulars: HepG2 Attagene TRANS reporter, LXRa transactivation. An outline of the steps:
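HepG2 cells were transiently transfected with multiplexed reporter units driven by chimeric LXRa–GAL4 fusion proteins, then dosed for 24 h. Reporter mRNA was quantified by RT-PCR, fluorescent labelling and capillary electrophoresis; gain of signal fitted against DMSO baseline.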

Test [19] is described as follows: ATG_NFI_CIS: Attagene CIS-FACTORIAL HepG2 Assay for human Nuclear Factor I (NFI) (AID 2282989). The settings on record: HepG2 cis-regulatory reporter, NFI response element transcription; actives raise or lower the signal. In short, it runs like this:
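Transfected HepG2 liver cells, exposed 24 h, supplied total RNA for oligo(dT) reverse transcription and reporter-specific PCR. Labelled, HpaI-cut fragments were sized by capillary electrophoresis; DMSO set the baseline for bidirectional fitting.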

Sequence of Oxysterols receptor LXR-beta (Homo sapiens) (P55055 whole entry, looked up, the tested form may be a part): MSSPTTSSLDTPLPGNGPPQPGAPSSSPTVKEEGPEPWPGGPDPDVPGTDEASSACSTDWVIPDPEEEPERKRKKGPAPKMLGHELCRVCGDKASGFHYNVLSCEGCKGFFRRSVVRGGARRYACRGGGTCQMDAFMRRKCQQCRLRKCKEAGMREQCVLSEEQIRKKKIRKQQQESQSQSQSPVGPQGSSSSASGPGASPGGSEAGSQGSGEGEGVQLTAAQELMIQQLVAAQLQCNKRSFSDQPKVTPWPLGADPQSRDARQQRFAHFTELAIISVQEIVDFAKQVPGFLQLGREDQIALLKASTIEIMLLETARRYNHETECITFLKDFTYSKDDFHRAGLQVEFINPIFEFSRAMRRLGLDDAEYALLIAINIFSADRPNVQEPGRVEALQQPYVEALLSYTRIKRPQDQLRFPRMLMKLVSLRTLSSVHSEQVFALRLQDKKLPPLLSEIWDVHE
Sequence of Nuclear receptor subfamily 4 group A member 2 (Homo sapiens) (P43354 whole entry, looked up): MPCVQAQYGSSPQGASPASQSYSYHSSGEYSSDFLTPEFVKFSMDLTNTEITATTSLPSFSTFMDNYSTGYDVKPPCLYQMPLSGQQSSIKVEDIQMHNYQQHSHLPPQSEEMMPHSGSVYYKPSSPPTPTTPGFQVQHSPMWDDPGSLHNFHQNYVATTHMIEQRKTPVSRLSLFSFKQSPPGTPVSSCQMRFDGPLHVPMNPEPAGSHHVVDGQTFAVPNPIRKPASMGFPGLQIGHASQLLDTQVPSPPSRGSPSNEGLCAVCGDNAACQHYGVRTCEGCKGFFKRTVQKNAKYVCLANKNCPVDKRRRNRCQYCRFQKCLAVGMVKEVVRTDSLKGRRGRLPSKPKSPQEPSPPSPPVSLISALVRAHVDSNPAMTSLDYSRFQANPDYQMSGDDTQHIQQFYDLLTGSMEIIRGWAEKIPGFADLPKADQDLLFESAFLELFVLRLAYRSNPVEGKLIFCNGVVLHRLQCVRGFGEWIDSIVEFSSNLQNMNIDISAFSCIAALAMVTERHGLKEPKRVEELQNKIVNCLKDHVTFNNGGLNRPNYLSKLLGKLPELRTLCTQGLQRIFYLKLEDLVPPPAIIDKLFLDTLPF
Sequence of Myc proto-oncogene protein (Homo sapiens) (P01106 whole entry, looked up): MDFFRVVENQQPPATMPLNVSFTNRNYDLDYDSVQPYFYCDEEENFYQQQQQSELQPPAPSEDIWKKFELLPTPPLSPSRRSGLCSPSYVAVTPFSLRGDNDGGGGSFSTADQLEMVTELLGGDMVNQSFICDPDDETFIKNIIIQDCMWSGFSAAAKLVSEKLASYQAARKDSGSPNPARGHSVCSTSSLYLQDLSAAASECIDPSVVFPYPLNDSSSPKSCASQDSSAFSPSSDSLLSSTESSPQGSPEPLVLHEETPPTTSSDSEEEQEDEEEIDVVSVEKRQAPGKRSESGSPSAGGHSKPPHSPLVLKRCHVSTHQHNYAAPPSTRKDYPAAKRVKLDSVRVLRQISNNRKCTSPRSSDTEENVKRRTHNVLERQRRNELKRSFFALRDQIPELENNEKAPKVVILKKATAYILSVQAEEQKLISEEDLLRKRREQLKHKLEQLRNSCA
Sequence of Cellular tumor antigen p53 (Homo sapiens) (P04637 whole entry, looked up): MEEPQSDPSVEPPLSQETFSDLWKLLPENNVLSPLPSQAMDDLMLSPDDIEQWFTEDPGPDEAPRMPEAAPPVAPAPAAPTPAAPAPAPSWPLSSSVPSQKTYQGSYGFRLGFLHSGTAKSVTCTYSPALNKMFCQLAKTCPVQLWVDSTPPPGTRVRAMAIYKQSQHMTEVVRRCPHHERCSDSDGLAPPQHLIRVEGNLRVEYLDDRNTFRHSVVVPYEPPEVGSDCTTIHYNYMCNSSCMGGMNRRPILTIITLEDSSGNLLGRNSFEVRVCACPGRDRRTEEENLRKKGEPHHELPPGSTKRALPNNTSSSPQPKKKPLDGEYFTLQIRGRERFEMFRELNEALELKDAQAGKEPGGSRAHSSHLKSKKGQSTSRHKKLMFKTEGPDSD
Sequence of Glucocorticoid receptor (Homo sapiens) (P04150 whole entry, looked up, the tested form may be a part): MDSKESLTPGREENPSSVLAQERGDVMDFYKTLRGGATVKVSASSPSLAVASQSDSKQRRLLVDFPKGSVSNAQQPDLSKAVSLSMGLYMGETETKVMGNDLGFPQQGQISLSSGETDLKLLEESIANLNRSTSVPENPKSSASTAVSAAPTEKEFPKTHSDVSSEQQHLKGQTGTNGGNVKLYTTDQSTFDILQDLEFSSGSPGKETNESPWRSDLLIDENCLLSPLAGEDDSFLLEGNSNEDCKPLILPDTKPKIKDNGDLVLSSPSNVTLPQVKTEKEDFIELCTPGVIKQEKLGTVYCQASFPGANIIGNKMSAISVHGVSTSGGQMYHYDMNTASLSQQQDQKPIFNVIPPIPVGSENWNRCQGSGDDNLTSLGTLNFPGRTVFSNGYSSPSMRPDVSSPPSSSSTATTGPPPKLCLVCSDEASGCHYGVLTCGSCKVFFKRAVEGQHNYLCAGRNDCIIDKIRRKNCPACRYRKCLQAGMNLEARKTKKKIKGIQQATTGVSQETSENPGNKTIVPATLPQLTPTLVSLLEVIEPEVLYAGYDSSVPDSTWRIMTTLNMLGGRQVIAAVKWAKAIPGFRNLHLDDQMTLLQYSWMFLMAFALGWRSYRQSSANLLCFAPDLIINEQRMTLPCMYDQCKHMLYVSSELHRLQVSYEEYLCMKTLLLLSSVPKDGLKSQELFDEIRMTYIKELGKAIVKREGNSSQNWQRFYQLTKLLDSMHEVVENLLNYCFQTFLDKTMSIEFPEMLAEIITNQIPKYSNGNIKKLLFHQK
Sequence of Hepatocyte nuclear factor 4-alpha (Homo sapiens) (P41235 whole entry, looked up): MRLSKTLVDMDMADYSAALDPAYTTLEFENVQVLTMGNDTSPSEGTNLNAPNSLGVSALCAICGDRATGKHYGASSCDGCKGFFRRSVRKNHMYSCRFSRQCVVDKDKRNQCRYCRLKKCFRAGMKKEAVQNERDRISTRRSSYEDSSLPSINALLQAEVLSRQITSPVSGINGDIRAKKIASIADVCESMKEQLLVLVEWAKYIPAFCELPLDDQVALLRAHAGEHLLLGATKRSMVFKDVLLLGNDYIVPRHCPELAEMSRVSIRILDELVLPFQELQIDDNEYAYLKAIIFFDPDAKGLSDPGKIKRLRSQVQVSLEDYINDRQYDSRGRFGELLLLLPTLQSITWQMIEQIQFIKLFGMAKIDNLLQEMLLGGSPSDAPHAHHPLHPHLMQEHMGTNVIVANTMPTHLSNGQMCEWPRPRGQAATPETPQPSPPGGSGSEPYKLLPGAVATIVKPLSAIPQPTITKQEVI
Sequence of Bile acid receptor (Homo sapiens) (Q96RI1 whole entry, looked up, the tested form may be a part): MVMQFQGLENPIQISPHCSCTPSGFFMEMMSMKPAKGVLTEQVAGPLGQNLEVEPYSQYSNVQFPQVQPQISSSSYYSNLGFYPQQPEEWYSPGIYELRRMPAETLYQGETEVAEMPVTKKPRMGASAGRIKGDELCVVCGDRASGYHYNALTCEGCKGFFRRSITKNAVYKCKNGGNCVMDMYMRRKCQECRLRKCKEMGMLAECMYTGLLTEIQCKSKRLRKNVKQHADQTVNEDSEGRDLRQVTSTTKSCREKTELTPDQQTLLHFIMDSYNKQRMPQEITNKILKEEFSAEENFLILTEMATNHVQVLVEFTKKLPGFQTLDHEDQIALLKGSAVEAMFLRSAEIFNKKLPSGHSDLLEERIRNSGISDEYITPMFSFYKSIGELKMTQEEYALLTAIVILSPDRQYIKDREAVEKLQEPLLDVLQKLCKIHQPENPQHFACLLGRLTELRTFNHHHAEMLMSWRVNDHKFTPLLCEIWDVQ
Sequence of Oxysterols receptor LXR-alpha (Homo sapiens) (Q13133 whole entry, looked up, the tested form may be a part): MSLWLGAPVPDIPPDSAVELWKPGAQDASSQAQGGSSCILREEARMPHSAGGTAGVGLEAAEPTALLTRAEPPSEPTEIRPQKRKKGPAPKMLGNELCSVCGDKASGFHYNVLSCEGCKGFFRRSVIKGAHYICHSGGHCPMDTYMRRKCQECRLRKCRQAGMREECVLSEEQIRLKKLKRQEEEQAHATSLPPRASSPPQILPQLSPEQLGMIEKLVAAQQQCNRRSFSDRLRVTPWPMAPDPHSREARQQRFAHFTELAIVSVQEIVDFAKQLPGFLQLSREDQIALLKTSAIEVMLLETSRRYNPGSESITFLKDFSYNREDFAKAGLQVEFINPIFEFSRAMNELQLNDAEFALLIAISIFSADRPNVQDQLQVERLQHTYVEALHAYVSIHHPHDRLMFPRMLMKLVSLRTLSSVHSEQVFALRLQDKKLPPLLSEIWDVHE

On to `COCC(=O)N(c1c(C)cccc1C)C(C)C(=O)OC` (configuration not stated), for which the call in test [1], in test [2], in test [3], in test [4], in test [5] and in [6] was inactive. Besides, the call in test [8], in test [9], in test [10] and in test [11] was inactive. Moreover, in test [7], the AC50 was 50 µM (active).
For `CSC(=O)c1c(C(F)F)nc(C(F)(F)F)c(C(=O)SC)c1CC(C)C`, the outcome in test [12], in [13], in [14], in [15], in [4] and in [17] was inactive. For the same compound, the result in [5], in test [6], in [7], in [8], in [9] and in test [10] was inactive. Moreover, the AC50 was 13.5 µM (active) in [16] and 32.6 µM (active) in [11].
With `CCCN(CC)CC1COC2(CCC(C(C)(C)C)CC2)O1` (configuration not stated), the result in test [13], in [18], in test [3], in test [14], in test [4] and in [5] was inactive. In addition, the compound was classed as inactive in [19], in [6], in test [9], in test [10] and in test [11]. Also, the results for the AC50 in test [7] and in [8] were 5.91 µM (active) and 14.5 µM (active), respectively.
Regarding `CCCCC(C#N)(Cn1cncn1)c1ccc(Cl)cc1` (configuration not stated), the call in test [1], in [13], in test [3], in [14], in [15] and in test [4] was inactive. Moreover, the call in test [16], in [5], in test [19], in [6], in test [7] and in [8] was inactive. In addition, the call in test [9], in [10] and in test [11] was inactive.
For the compound `Cc1nc(N(C)C)nc(OC(=O)N(C)C)c1C`, the result in test [13], in test [2], in [16], in test [5], in test [6] and in [7] was inactive. Further, the compound was called inactive in test [8], in [10] and in [11].
